# Laboratory results reported in the supplement of paper PMC12067926.
# Columns and labels:
# Assay in all cases: relative growth (AUC of 72 h growth curve relative to DMSO control, dAUC) (ratio); higher = more growth (less inhibition), active = hit call of the paper
# Settings in all cases: 20 µM;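 active = growth AUC significantly below the DMSO wells by Dunnett test; inactive = the rest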
# [1] = test system: Prolinoborus 1 (Prolinoborus fasciculus)
# In short: (§1)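 Whole sediment communities and bacterial isolates from Icelandic stream sediments and Silwood Park soil were brought to carrying capacity in Luria–Bertani medium. They were then diluted 1:100 into 96-well plates with each chemical at 20 µM in 1% DMSO, and A600 was recorded every hour for 72 h. The area under each growth curve, integrated by spline, was averaged across three biological replicates. This figure, divided by the mean of the DMSO controls, gives relative growth (dAUC).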
# [2] = test system: Pseudomonas 1 (Pseudomonas baetica)
# In short: as §1
# [3] = test system: Pseudomonas 2 (Pseudomonas vancouverensis)
# In short: as §1
# [4] = test system: Pseudomonas 3 (Pseudomonas mandelii)
# In short: as §1
# [5] = test system: Pseudomonas 4 (Pseudomonas peli)
# In short: as §1
# [6] = test system: Pseudomonas 5 (Pseudomonas baetica)
# In short: as §1
# [7] = test system: Pseudomonas 6 (Pseudomonas sp.)
# In short: as §1
# [8] = test system: Rhizobium 1 (Rhizobium herbae)
# In short: as §1
# [9] = test system: Serratia 1 (Serratia sp. 2015-2462-01)
# In short: as §1
# [10] = test system: Sphingomonas 2 (Sphingomonas sp.)
# In short: as §1
Compound,relative growth [1],relative growth [2],relative growth [3],relative growth [4],relative growth [5],relative growth [6],relative growth [7],relative growth [8],relative growth [9],relative growth [10]
COCC(=O)N(c1c(C)cccc1C)[C@H](C)C(=O)OC,0.988 (inactive),0.997 (inactive),0.974 (inactive),1.09 (inactive),1.03 (inactive),1.01 (inactive),1.01 (inactive),1.13 (inactive),0.965 (inactive),1.02 (inactive)
CSc1nnc(C(C)(C)C)c(=O)n1N,0.951 (inactive),0.717 (inactive),0.997 (inactive),0.984 (inactive),1.01 (inactive),0.998 (inactive),0.948 (inactive),0.958 (inactive),0.995 (inactive),0.779 (inactive)
Fc1ccc([C@]2(Cn3cncn3)O[C@H]2c2ccccc2Cl)cc1 (racemic),0.982 (inactive),0.942 (inactive),0.973 (inactive),1.04 (inactive),0.967 (inactive),0.992 (inactive),1.07 (inactive),1.08 (inactive),0.972 (inactive),1.01 (inactive)
COc1ccc(-c2ccccc2)cc1NNC(=O)OC(C)C,0.918 (inactive),1.14 (inactive),0.964 (inactive),1.05 (inactive),0.951 (inactive),1.08 (inactive),1.17 (inactive),0.865 (inactive),0.932 (inactive),0.92 (inactive)
CC(C)CC(C)c1sccc1NC(=O)c1cn(C)nc1C(F)(F)F (stereo not given),0.895 (inactive),1.11 (inactive),0.985 (inactive),1.05 (inactive),1 (inactive),1 (inactive),1.05 (inactive),0.331 (active),0.974 (inactive),0.888 (inactive)
O=[N+]([O-])c1cc(C(F)(F)F)c(Cl)c([N+](=O)[O-])c1Nc1ncc(C(F)(F)F)cc1Cl,0.66 (active),0.775 (inactive),0.795 (active),0.00358 (active),0.498 (active),0.595 (active),0.258 (active),0.109 (active),0.004 (active),0.0215 (active)
Nc1c([N+](=O)[O-])ccc(Oc2ccccc2)c1Cl,0.962 (inactive),1.15 (inactive),0.982 (inactive),1.03 (inactive),0.949 (inactive),1.02 (inactive),1.15 (inactive),0.888 (inactive),0.946 (inactive),0.871 (inactive)
COC(=O)c1ccccc1S(=O)(=O)NC(=O)Nc1nc(C)nc(OC)n1,1.03 (inactive),0.998 (inactive),1.01 (inactive),0.983 (inactive),1.08 (inactive),0.984 (inactive),0.905 (inactive),1.15 (inactive),1.11 (inactive),1.03 (inactive)
CCCCN(CCCC)SN(C)C(=O)Oc1cccc2c1OC(C)(C)C2,0.949 (inactive),0.618 (active),1.03 (inactive),1.07 (inactive),1.01 (inactive),1.03 (inactive),1.18 (inactive),0.946 (inactive),0.977 (inactive),0.798 (inactive)
Cc1cc(C2CC2)nc(Nc2ccccc2)n1,1.03 (inactive),1.11 (inactive),1 (inactive),1.03 (inactive),0.976 (inactive),0.991 (inactive),0.966 (inactive),1.06 (inactive),0.969 (inactive),0.951 (inactive)
CCSC(C)CC1CC(=O)C(/C(CC)=N/OC/C=C/Cl)=C(O)C1 (mixture of isomers),0.983 (inactive),1.07 (inactive),0.999 (inactive),1.02 (inactive),1.01 (inactive),1.05 (inactive),1.14 (inactive),0.924 (inactive),0.973 (inactive),1.18 (inactive)
CC(COc1ccc(Oc2ccccc2)cc1)Oc1ccccn1 (stereo not given),1.03 (inactive),1.02 (inactive),1 (inactive),1.01 (inactive),1.05 (inactive),1.01 (inactive),1.08 (inactive),0.97 (inactive),0.987 (inactive),1.14 (inactive)
C[N+](C)(C)CCCl,0.959 (inactive),1.07 (inactive),1.03 (inactive),1.01 (inactive),1.04 (inactive),1.02 (inactive),1.07 (inactive),0.998 (inactive),0.962 (inactive),1.02 (inactive)
CCC(C)c1ccccc1OC(=O)NC (stereo not given),1.02 (inactive),0.95 (inactive),1.01 (inactive),1.07 (inactive),1.01 (inactive),1.04 (inactive),1.09 (inactive),1.01 (inactive),0.971 (inactive),1 (inactive)
CON(C)C(=O)Nc1ccc(Cl)c(Cl)c1,0.886 (inactive),0.986 (inactive),0.949 (inactive),0.991 (inactive),0.982 (inactive),0.984 (inactive),1.02 (inactive),0.869 (inactive),0.978 (inactive),1.02 (inactive)
C[N+]1(C)CCCCC1,0.974 (inactive),0.972 (inactive),0.981 (inactive),1.02 (inactive),1.05 (inactive),1.04 (inactive),1.03 (inactive),1.02 (inactive),1.03 (inactive),0.999 (inactive)
CCNC(=O)NC(=O)/C(C#N)=N/OC,0.954 (inactive),0.924 (inactive),0.96 (inactive),0.993 (inactive),0.981 (inactive),0.986 (inactive),1.03 (inactive),1.06 (inactive),1 (inactive),0.919 (inactive)
CS(=O)(=O)NC(=O)c1cc(Oc2ccc(C(F)(F)F)cc2Cl)ccc1[N+](=O)[O-],1.01 (inactive),1.01 (inactive),1 (inactive),1 (inactive),0.996 (inactive),1.04 (inactive),1.07 (inactive),0.917 (inactive),1.02 (inactive),1.02 (inactive)
O=C1C2CC=CCC2C(=O)N1SC(Cl)(Cl)Cl (stereo not given),0.598 (active),0.601 (active),0.983 (inactive),0.941 (inactive),0.796 (active),0.954 (inactive),0.879 (inactive),0.519 (active),0.813 (active),0.398 (active)
CCOP(=S)(OCC)Oc1nc(Cl)c(Cl)cc1Cl,0.989 (inactive),1.04 (inactive),1.01 (inactive),1.05 (inactive),0.991 (inactive),1.06 (inactive),1.08 (inactive),0.929 (inactive),0.993 (inactive),1.07 (inactive)
CCc1cc(C)cc(CC)c1-c1c(OC(=O)C(C)(C)C)n2n(c1=O)CCOCC2,0.926 (inactive),1.1 (inactive),0.992 (inactive),1.01 (inactive),0.953 (inactive),0.951 (inactive),1.02 (inactive),0.907 (inactive),0.972 (inactive),1.06 (inactive)
Clc1ccc(C(c2ccc(Cl)cc2)C(Cl)(Cl)Cl)cc1,1.08 (inactive),1.07 (inactive),0.992 (inactive),1.02 (inactive),0.985 (inactive),1.05 (inactive),1.16 (inactive),1.07 (inactive),1.05 (inactive),0.0545 (active)
CCc1nn(C)c(C(=O)NCc2ccc(Oc3ccc(C)cc3)cc2)c1Cl,0.978 (inactive),1.08 (inactive),1.02 (inactive),1.01 (inactive),0.987 (inactive),1.01 (inactive),1.05 (inactive),0.941 (inactive),1.07 (inactive),1.04 (inactive)
CCOCN(C(=O)CCl)c1c(C)cccc1CC,1.2,1.1 (inactive),0.978 (inactive),1.02 (inactive),0.966 (inactive),0.988 (inactive),1.03 (inactive),0.909 (inactive),0.95 (inactive),1.17 (inactive)
CC(Oc1ccc(Oc2nc3ccc(Cl)cc3o2)cc1)C(=O)O (stereo not given),0.978 (inactive),0.948 (inactive),1 (inactive),0.97 (inactive),1.01 (inactive),0.962 (inactive),0.916 (inactive),1.07 (inactive),1.04 (inactive),1.12 (inactive)
CCC(CC)Nc1c([N+](=O)[O-])cc(C)c(C)c1[N+](=O)[O-],0.939 (inactive),1.13 (inactive),0.981 (inactive),1.03 (inactive),0.949 (inactive),1.05 (inactive),1.04 (inactive),0.957 (inactive),0.929 (inactive),0.998 (inactive)
